# Source: the supplement of paper PMC10498489
# Hit rate of the full screen: of about 2,300 compounds, about 330 (14%) showed activity. These entries were drawn from the full list. Values without a mark were called inactive.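 How the source made its calls: active = median modified Z-score above 1.96; inactive = 1.96 or below.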
# Tested on: HepG2 Srxn1-GFP reporter cells (+30 nM CDDO-Me)
# Test: Srxn1-GFP intensity median modified Z-score relative to plate median; higher = stronger NRF2 / oxidative stress reporter activation, active = hit call of the paper
# Conditions: 10 µM; exposure time: 24h
# Outline: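 The modified Z-score of GFP intensity was computed per plate, and the median over replicates is reported. HepG2 Srxn1-GFP BAC reporter cells in three replicate plates were treated for 24 h with compound at 10 μM plus an NRF2 activator at 30 nM (≤0.1% DMSO). Per-cell cytoplasmic GFP came from confocal images, excluding those with under 100 cells, and scaling used 1.4826 × median absolute deviation.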
row,Compound,Srxn1-GFP intensity median modified Z-score
1,CC(=O)O[C@@H]1C[C@@]23C[C@@]24CC[C@H](O[C@@H]2OC[C@@H](O)[C@H](O)[C@H]2O)C(C)(C)C4CCC3[C@]2(C)C[C@@H]3OC4(C[C@@H](C)[C@@H]3[C@@]12C)O[C@H](O)[C@]1(C)O[C@H]41 (some centres undefined) [euspeclibcmpd2415],0.583
2,Cc1c(S(=O)(=O)O)oc2c1C(=O)C(=O)c1c-2ccc2c1CCCC2(C)C [euspeclibcmpd2216],0
3,NN=c1[nH]ncc2ccccc12 [euspeclibcmpd806],-0.328
4,CC1=c2c(C)c(O)c(C(=O)O)c(O)c2=CO[C@@H]1C [euspeclibcmpd1555],1.14
5,O=C(O)CN(CCN(CC(=O)O)CC(=O)O)CC(=O)O [euspeclibcmpd2457],-0.0932
6,COc1ccc(O)c(C(=O)/C=C/c2ccc(F)cc2)c1,1.36
7,O=C(OCC(O)CO)c1ccccc1N=c1cc[nH]c2cc(Cl)ccc12 (centres undefined) [euspeclibcmpd1054],4.38 (active)
8,C#C[C@]1(OC(C)=O)CCC2C3CCC4=CC(=NO)CCC4C3CC[C@@]21CC (some centres undefined) [euspeclibcmpd54],-0.443
9,COc1c(C/C=C(\C)CCC(=O)OCCN2CCOCC2)c(O)c2c(O)occ2c1C [euspeclibcmpd688],5.22 (active)
10,O=C(O)CCc1nc2ccccc2[nH]1 [euspeclibcmpd1271],-0.404
11,CN(C)[C@@H]1C(O)=C(C(N)=O)C(=O)[C@@]2(O)C(O)c3c(c(O)c4c(Cl)ccc(O)c4c3O)C[C@@H]12 (some centres undefined) [euspeclibcmpd85],-0.132
12,O=c1c(O)cc(C2Oc3cc(O)cc(O)c3C[C@H]2O)cc2c(C3Oc4cc(O)cc(O)c4C[C@@H]3O)cc(O)c(O)c12 (some centres undefined) [euspeclibcmpd1420],-0.548
13,Cc1cc2nc3ccc(N(C)C)cc3[s+]c2cc1N [euspeclibcmpd1030],9 (active)
14,Clc1ccc(C(Cn2ccnc2)OCc2ccsc2Cl)c(Cl)c1 (centres undefined) [euspeclibcmpd1174],15.7 (active)
15,Nc1c(Br)cc(Br)cc1CNC1CCC(O)CC1 (centres undefined) [euspeclibcmpd1118],-0.575
16,COc1cc(O)c2c(c1)C(=O)c1cc(C)cc(O)c1C2=O [euspeclibcmpd1472],0.0189
17,NC(=O)N1c2ccccc2CC(=O)c2ccccc21 [euspeclibcmpd673],-0.538

row,Compound,Srxn1-GFP intensity median modified Z-score
1,COc1ccc(CC(N)C(=O)N[C@@H]2[C@@H](CO)OC(n3cnc4c(N(C)C)ncnc43)[C@@H]2O)cc1 (some centres undefined) [euspeclibcmpd2118],2.51 (active)
2,CN=C(C[N+](=O)[O-])NCCSCc1csc(CN(C)C)n1 [euspeclibcmpd900],-0.00145
3,CC(CCC(=O)O)[C@H]1CCC2C3CC[C@@H]4CCCC[C@]4(C)C3CC[C@@]21C (some centres undefined) [euspeclibcmpd1329],1.64
4,CCN[C@@H]1C[C@H](N)[C@@H](O[C@H]2OC(CN)=CC[C@H]2N)[C@H](O)[C@H]1OC1OC[C@](C)(O)[C@H](NC)[C@H]1O (some centres undefined) [euspeclibcmpd845],-0.391
5,CCCCC(=O)N(Cc1ccc(-c2ccccc2-c2nn[nH]n2)cc1)C(C(=O)O)C(C)C (centres undefined) [euspeclibcmpd719],-1.02
6,CC1(C)C2CC[C@]3(C)C(C(=O)C=C4C5C[C@@](C)(C(=O)O)CC[C@]5(C)CC[C@]43C)[C@@]2(C)CC[C@@H]1OC(=O)CCC(=O)O (some centres undefined) [euspeclibcmpd2080],-0.0685
7,O=C(O)CN(CCN(CC(=O)O)CC(=O)O)CC(=O)O,2.26 (active)
8,N=c1[nH]cnc2c1ncn2[C@@H]1O[C@H](COP(=O)(O)OP(=O)(O)OC[C@H]2O[C@@H]([n+]3cccc(C(N)=O)c3)[C@H](O)[C@@H]2O)[C@@H](O)[C@H]1O [euspeclibcmpd202],-0.305
9,C[C@](N)(Cc1ccc(O)c(O)c1)C(=O)O [euspeclibcmpd194],-0.447
10,CC1C(=NC(=O)C(NOC(C)(C)C(=O)O)c2csc(=N)[nH]2)C(=O)N1S(=O)(=O)O (stereo not drawn) [euspeclibcmpd708],-0.0945
11,Oc1c(Cl)cc(Cl)c2cccnc12 [euspeclibcmpd537],2.82 (active)
12,OC[C@@H](O)[C@H](O)[C@@H](O)[C@H](O)CO [euspeclibcmpd2232],0.317
13,CCCCNc1ccc(C(=O)OCCN(C)C)cc1 [euspeclibcmpd287],-0.0522
14,Cc1cc(O)c2c(O)c3c(O)cccc3cc2c1 [euspeclibcmpd2068],2.58 (active)
15,C[C@]12CCC(=O)CC1=C1C[C@@H]1C1C2CC[C@@]2(C)C1[C@@H]1C[C@@H]1[C@@]21CCC(=O)O1 (some centres undefined) [euspeclibcmpd608],-0.491
16,COc1cc2oc3cc(OC)c(OC)c(C=CC(C)C)c3c(=O)c2c(O)c1CC=C(C)C [euspeclibcmpd1769],-0.34
17,COc1cc(-c2coc3cc(OC)c(OC)c(OC)c3c2=O)cc(OC)c1OC [euspeclibcmpd1402],-0.364
